Screens (PubChem BioAssay)
Only some compounds are listed: those with a hit (about 8.7% of all), similar ones and a draw of the others.
AMA1-RON2 inh = disrupts binding of P. falciparum AMA1 to RON2; AlphaScreen AMA1-biotinylated RON2 peptide binding; Potency, µM (titrated, usually from 58.2 µM), usual class: inhibitors; actives 0.2% (n = 360,000); AID 720542; note: nearly all actives have a fitted effect of over 45% in size
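AMA1 (3D7) with his tag at 25 nM final met compounds first, then biotinylated RON2 peptide at 25 nM; detection used donor plus acceptor beads, 10 µg/mL apiece, read by AlphaScreen after 30 min at room temperature.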
Pf growth 96h = inhibits malaria parasite growth, 96 h; P. falciparum luciferase reporter growth, 96 h; Potency, µM (top dose mostly 28.7 µM), most hits filed as inhibitors; actives 6.9% (n = 320,000)
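Two parasite generations (96 h, 37 C, 5% CO2) of compound exposure in infected erythrocytes (0.05% parasitemia, 2% hematocrit). Luciferase-reporter P. falciparum; decreased luminescence indicates inhibited growth, aimed at apicoplast-acting delayed death.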
VACV Venus inh = inhibitors of vaccinia virus (Venus reporter); actives 0.46% (n = 330,000); Vaccinia virus Venus reporter expression, fluorescence; AID 720580; Potency, µM (titrated, usually from 36.5 µM), most hits filed as inhibitors; calls by dose curve; tested in A549 cells; note: nearly all actives have a fitted effect of over 30% in size
Vaccinia mCherry = inhibitors of vaccinia virus infection (mCherry reporter signal); Potency, µM (series often up to 36.5 µM), actives largely listed as inhibitors; Vaccinia virus mCherry reporter infection, fluorescence; AID 720579; actives 0.63% (n = 310,000); calls by dose curve; tested in A549 cells; note: nearly all actives have a fitted effect of over 35% in size
Pf growth 48h = P. falciparum growth inhibition at 48 hours (one generation); P. falciparum luciferase growth in erythrocytes, 48 h; Potency, µM (doses to about 28.7 µM), usual class: inhibitors; actives 5.9% (n = 310,000); AID 504832
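Luciferase-expressing P. falciparum in infected erythrocytes (2% hematocrit, 0.1% parasitemia final) in RPMI 1640/0.5% Albumax were exposed to compound for 48 hours at 37 C, 5% CO2; growth read as luminescence.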
Numbers stand for hits; [ ] = remark or other dose. Unless noted, calls come from the whole dose curve; as a rule, active = well fitted curve in the direction sought with a large enough effect; inconclusive = small, poorly fitted or top-dose-only effect, or another doubt; inactive = no such curve, though single readings can be large; an effect the other way counts as inactive or inconclusive.

How did COC(=O)c1c(CSc2cccc(C)c2)noc1C(=O)NCc1ccco1 do in these assays?
AMA1-RON2 inh: inactive; Pf growth 96h: inactive; VACV Venus inh: inactive; Vaccinia mCherry: inactive; Pf growth 48h: 2.62µM

Results for CCOc1ccc(NC(=O)Cn2cc(C(=O)C3CC3)c3ccccc32)cc1 ?
AMA1-RON2 inh: inactive; Pf growth 96h: 5.9µM; VACV Venus inh: inactive; Vaccinia mCherry: inactive; Pf growth 48h: inactive

What do the screens show for `O=C1NCC(O)=C1C=Nc1ccccc1O`?
AMA1-RON2 inh: inactive; Pf growth 96h: inconclusive; Pf growth 48h: 10µM

How did O=C(c1ccccc1)N1CCN(Cc2ccc3c(c2)OCO3)CC1 do in these assays?
AMA1-RON2 inh: inactive; Pf growth 96h: inactive; VACV Venus inh: inactive; Vaccinia mCherry: inactive; Pf growth 48h: inactive

Results for CCSc1ccccc1C(=O)Nc1ccc(-c2nc3ccccc3s2)c(O)c1 ?
VACV Venus inh: inactive[7.34 µM]; Vaccinia mCherry: inactive[7.34 µM]

Results for O=C(COC(=O)c1ccccc1C(=O)c1ccc(Cl)c([N+](=O)[O-])c1)NC1CC1 ?
AMA1-RON2 inh: inactive; Pf growth 96h: inactive; VACV Venus inh: 10µM; Vaccinia mCherry: inconclusive; Pf growth 48h: inactive

Results for COc1ccc(Cn2c(=O)[nH]c3cc(C(=O)N4CCN(Cc5ccccc5)CC4)ccc3c2=O)cc1 ?
AMA1-RON2 inh: inactive; Pf growth 96h: inactive; Pf growth 48h: inconclusive

Results for COc1cccc(NC(=O)c2oc3ccccc3c2NC(=O)COc2ccccc2C)c1 ?
VACV Venus inh: inactive; Vaccinia mCherry: inactive

How did COc1ccc(CN2CCCC(n3cc(C(=O)N4CCCCC4)nn3)C2)c(OC)c1C (stereo not given) do in these assays?
VACV Venus inh: inactive; Vaccinia mCherry: inactive

What do the screens show for `OCCNc1ncnc2c1c(-c1ccccc1)c(-c1ccccc1)n2Cc1ccco1`?
AMA1-RON2 inh: inactive; Pf growth 96h: inactive; VACV Venus inh: inactive; Vaccinia mCherry: inactive

Results for c1ccc(CCn2nnnc2C(c2cccs2)N2CCN(Cc3ccc4c(c3)OCO4)CC2)cc1 (stereo not given) ?
AMA1-RON2 inh: inconclusive; Pf growth 96h: inactive; VACV Venus inh: inactive; Vaccinia mCherry: inactive; Pf growth 48h: inconclusive

Results for COc1ccc(Cl)cc1NC(=O)N1CCC(CN2CCCCCC2)CC1 ?
VACV Venus inh: inactive; Vaccinia mCherry: inactive

Results for O=C(Nc1ccc2c(c1)OCO2)c1ccc(Br)s1 ?
AMA1-RON2 inh: inactive; Pf growth 96h: 8.3µM; VACV Venus inh: inactive; Vaccinia mCherry: inconclusive; Pf growth 48h: inactive

Results for Cc1ccc(NC(=O)CSc2nc3nc(C)cc(C)c3c(=O)[nH]2)cc1 ?
AMA1-RON2 inh: inactive; Pf growth 96h: 2.33µM; VACV Venus inh: inactive; Vaccinia mCherry: inactive; Pf growth 48h: inactive

Results for C#CCn1c(=NC(=O)c2ccc(S(=O)(=O)N3CCCc4ccccc43)cc2)sc2cc(S(N)(=O)=O)ccc21 ?
AMA1-RON2 inh: inactive; Pf growth 96h: 2.9µM; VACV Venus inh: inactive; Vaccinia mCherry: inconclusive; Pf growth 48h: 9.3µM

How did O=C(NC1=NCCS1)NC12CC3CC(CC(C3)C1)C2 do in these assays?
AMA1-RON2 inh: inactive; Pf growth 96h: 1.2µM; VACV Venus inh: inactive; Vaccinia mCherry: inactive; Pf growth 48h: inactive

How did CSCCC(NC(=O)c1ccccc1Cl)C(=O)Nc1cccc(S(=O)(=O)N2CCCC2)c1 (stereo not given) do in these assays?
AMA1-RON2 inh: inactive; Pf growth 96h: inconclusive; VACV Venus inh: inactive; Vaccinia mCherry: inactive; Pf growth 48h: 12µM

Results for CC(NCC(O)COCCC12CC3CC(CC(C3)C1)C2)c1ccccc1 (stereo not given) ?
AMA1-RON2 inh: inactive; Pf growth 96h: inactive; Pf growth 48h: 5.2µM

What do the screens show for `NC(=O)CS(=O)C(c1ccccc1)c1ccccc1` (stereo not given)?
Pf growth 96h: 6µM; VACV Venus inh: inactive; Vaccinia mCherry: inactive; Pf growth 48h: inactive

What do the screens show for `CN(C)C1(CNC(=O)c2ccc(NS(=O)(=O)c3ccc(Cl)c(Cl)c3)cc2)CCCCC1`?
AMA1-RON2 inh: inactive; Pf growth 96h: 13.1µM; Pf growth 48h: 11.7µM

What do the screens show for `CCOC(=O)N1CCN(C(=O)CN(C2CCCCC2)S(=O)(=O)c2c(C)cc(C)cc2C)CC1`?
AMA1-RON2 inh: inactive; Pf growth 96h: 10µM

Results for N=c1c2c(-c3ccccc3)c(-c3ccccc3)n(Cc3ccco3)c2ncn1Cc1ccccc1 ?
AMA1-RON2 inh: inactive; Pf growth 96h: 2.6µM; VACV Venus inh: inactive; Vaccinia mCherry: inactive

How did CCNS(=O)(=O)c1ccc(CCC(=O)Nc2ccc3c(c2)OCO3)cc1 do in these assays?
AMA1-RON2 inh: inactive; Pf growth 96h: inactive; VACV Venus inh: inactive; Vaccinia mCherry: inactive; Pf growth 48h: inactive

Results for COC(=O)[C@]1(C)CC[C@@]2(C)CC[C@@]3(C)C4=CCc5c(cc(O)c(O)c5C)[C@]4(C)CC[C@@]3(C)C2C1 (stereo not given in full) ?
VACV Venus inh: inactive; Vaccinia mCherry: inactive

How did Cc1ccc(S(=O)(=O)CC(CN2CCCCC2)N2CCCCC2)cc1 (stereo not given) do in these assays?
AMA1-RON2 inh: inactive; Pf growth 96h: inconclusive; VACV Venus inh: inconclusive; Vaccinia mCherry: inconclusive; Pf growth 48h: 8.3µM

What do the screens show for `CCC1CCCCN1CCCNC(=O)CCCOc1cc(=O)n(C)c2ccccc12` (stereo not given)?
AMA1-RON2 inh: inactive; Pf growth 96h: 6.6µM; VACV Venus inh: inactive; Vaccinia mCherry: inactive; Pf growth 48h: inactive
